tim23-1 inh = growth inhibitors of tim23-1 mutant yeast, primary screen, luminescence, uHTS; S. cerevisiae tim23-1 growth, BacTiter-Glo luminescence, 24 h; inhibition, % at 20 µM; hit rate 1.3% among 330,000; AID 463212, 2010;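 active = growth inhibition of the mutant yeast at or above 50%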;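 note: temperature-sensitive mutant grown at 25 °C; plate controls were DMSO-treated mutant yeast for no effect and medium wells lacking yeast for full effect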
tim10-1 inh = growth inhibitors of tim10-1 mutant yeast, primary screen, luminescence, uHTS; S. cerevisiae tim10-1 ts strain growth, BacTiter-Glo, 24 h; inhibition, % at 20 µM; hit rate 2.2% among 330,000; AID 463190, 2010;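 active = inhibition of at least 40%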;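 note: mutant grown at 25 °C; 0% = DMSO wells with yeast and 100% = wells holding no yeast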
SKKanGAS inh = S. pyogenes SKKanGAS growth inhibitors in kanamycin, primary screen, streptokinase expression inhibitor project, SKKanGAS strain, BacTiter-Glo luminescence; 6 h; hit rate 1.3% among 300,000; inhibition, % at 7.5 µM; AID 1662, 2009;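 active = mean replicate score, as percent of positive control median, at least 50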;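 note: strain carries kanamycin resistance gene driven by streptokinase promoter and grows in 40 µg/ml kanamycin; loss of luminescence reflects streptokinase promoter inhibition or plain growth inhibition; 0% = median of DMSO wells and 100% = positive control at its reference dose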
NALP1 inh = NALP1 inflammasome inhibitors in reconstituted yeast, colorimetric, S. cerevisiae, triplicate retest; S. cerevisiae NALP1/ASC/caspase-1 growth, X-gal OD620, 72 h; inhibition, % at 10 µM; hit rate 0.61% among 280,000; in the data active = inhibition mostly above about 24%, no sharp cut-off; inactive = mostly below about 32%
NALP3 yeast inh = NALP3 inflammasome inhibitors in reconstituted yeast, primary screen, luminescence, uHTS; Yeast reconstituted NLRP3/ASC/caspase-1, beta-gal luminescence, 24 h; inhibition, % at 10 µM; hit rate 0.39% among 330,000;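 active = inhibition of 50% or more; inactive = inhibition below 50%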;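 note: plate controls were induced DMSO wells for no effect and uninduced yeast grown without galactose for full effect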
TIM10 inh = growth inhibitors of isogenic TIM10 control yeast, primary screen, counter-screen for tim10-1 yeast inhibitor project, luminescence, uHTS | AID 463195, 2010 | hit rate 1.4% among 330,000 | inhibition, % at 10 µM | S. cerevisiae TIM10 strain growth, BacTiter-Glo luminescence, 24 h;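 active = inhibition of 40% or more at the single tested concentration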;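 note: wild-type TIM10 isogenic control strain grown at permissive 25 °C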
tim23-1 conf = tim23-1 mutant yeast growth inhibitors, confirmation, luminescence, single concentration; AID 463218, 2010; S. cerevisiae tim23-1 growth, BacTiter-Glo luminescence, 24 h; hit rate 83% among 4,400; inhibition, % at 20 µM; shares compounds with tim23-1 inh;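 active = inhibition above about 39% in either of two replicate wells at 20 µM, limit read from the data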;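 note: temperature-sensitive tim23-1 mutant grown at 25 °C; 0% = DMSO wells with yeast and 100% = medium wells without yeast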
* = called active by the depositor; · = not tested or not shown. The list is not random: actives were taken first. Their share in the collection is about 4.9%.

SMILES	tim23-1 inh	tim10-1 inh	SKKanGAS inh	NALP1 inh	NALP3 yeast inh	TIM10 inh	tim23-1 conf
CC(C)C(=O)Nc1ccc(C(=O)NNC(=S)NC(=O)c2ccccc2[N+](=O)[O-])cc1	7	33	2	-20	0	-2	·
Oc1ccc(-c2csc(-c3ccccc3)n2)cc1O	58*	7	-13	-16	39	-39	-10
Cc1ccc(-c2nnc(N3CCC(C)CC3)c3ccccc23)cc1C	48	19	37	-5	21	4	·
Cc1ccccc1OCCCSc1nc2ccccc2[nH]1	68*	14	-17	58	29	28	64*
O=C(CSc1cccs1)Nc1ccc2ccccc2c1	55*	0	12	25	32	30	57*
O=C(NCC(=O)N1CCOCC1)c1ccccc1	1	-7	1	14	2	9	·
CCN(CC)CCn1c2ccccc2c2nc3ccccc3nc21	16	9	5	23	43	6	·
O=C(Nc1c(-c2ccccc2)nc2ccccn12)c1cccc(F)c1	12	0	-6	0	15	1	·
CCCn1c(-c2cccs2)nc2nc3ccccc3nc21	54*	39	10	-16	4	28	40*
S=C(NCCCNC(=S)Nc1ccccc1)Nc1ccccc1	22	10	2	0	1	5	·
O=C(c1ccccc1)N1C(=O)C(c2ccccc2)Oc2ccccc21 (configuration not stated)	80*	39	5	15	45	33	57*
Cc1ccc(OCc2cc(C(=O)NC3CCCCC3)no2)cn1	51*	36	-7	14	45	22	57*
Oc1c(C(c2ccccn2)N2CCCCC2)cc(Cl)c2cccnc12 (configuration not stated)	53*	20	54*	10	19	-17	64*
N/C(=N\OC(=O)Nc1ccccc1)c1ncc(C(F)(F)F)cc1Cl	45	26	7	-2	-1	25	·
COc1ccc(N=c2cc(-c3ccc(OC)cc3)oc3ccccc23)cc1	51*	27	6	47	27	30	39*
CCOc1ccc(NS(=O)(=O)c2ccc(-c3cnc(C4CC4)o3)cc2)cc1	51*	29	17	20	28	-10	44*
CC1(C)CC(=O)C=C(c2ccc3[nH]ccc3c2)C1	54*	33	0	·	26	6	35
O=[N+]([O-])c1cccc(-c2cn3nc(-c4ccccc4)c(-c4ccccc4)nc3n2)c1	-6	10	10	11	-18	15	·
Cc1ccc([N+](=O)[O-])c(OCCN2C(=O)NC(C)(C)C2=O)c1	-7	-3	-5	9	8	5	·
O=C(c1cc(-c2cccnc2)nc2ccccc12)N1CCN(S(=O)(=O)c2cccs2)CC1	35	14	·	·	17	11	·
O=C(NC1CCN(S(=O)(=O)c2ccccc2)CC1)c1cccc(F)c1	12	6	-13	19	9	8	·
Cc1cccc(N2C(=O)c3ccc(Br)cc3C2=O)n1	56*	5	-3	5	29	12	45*
COc1ccc(OCCNC(=O)c2ccc(C)cc2)cc1	-3	7	-4	15	37	-34	·
Nc1ccc2nc(SCc3cccc(F)c3)sc2c1	57*	-22	7	25	47	25	46*
COC(=O)c1sccc1S(=O)(=O)N1CCCC(N(C)CCc2ccccn2)C1 (configuration not stated)	-6	-11	-9	5	10	-8	·
CC/C(=N\NC(C)=O)c1ccc(OC(F)F)cc1	9	4	-4	1	14	-12	·
COc1ccccc1NC(=O)c1nc(S(=O)(=O)Cc2ccccc2)ncc1Cl	53*	28	13	16	14	36	48*
